In PubChem BioAssay (Tox21):
Inconclusive results are not listed. Where a call stands in place of a potency, no number is given. Unmarked numbers belong to inactive results. Active and inactive are the calls of the source. Unless noted, calls come from the whole dose curve; as a rule, active = well fitted curve in the direction sought with a large enough effect in the repeat runs; inconclusive = weak or mixed curves; inactive = no such curve, though single readings can be large; an effect the other way counts as inactive or inconclusive.

Experiments:
[1] = target: Retinoic acid receptor RXR-alpha (Homo sapiens) (UniProt P19793); assay: qHTS assay to identify small molecule agonists of the RXR signaling pathway (AID 1159527; calls by dose curve; note: nearly all actives have a fitted effect of over 35% in size; note: potency is the fitted concentration of half-maximal effect)
Retinoic acid receptor RXR-alpha (Homo sapiens), sequence (P19793 whole entry, looked up): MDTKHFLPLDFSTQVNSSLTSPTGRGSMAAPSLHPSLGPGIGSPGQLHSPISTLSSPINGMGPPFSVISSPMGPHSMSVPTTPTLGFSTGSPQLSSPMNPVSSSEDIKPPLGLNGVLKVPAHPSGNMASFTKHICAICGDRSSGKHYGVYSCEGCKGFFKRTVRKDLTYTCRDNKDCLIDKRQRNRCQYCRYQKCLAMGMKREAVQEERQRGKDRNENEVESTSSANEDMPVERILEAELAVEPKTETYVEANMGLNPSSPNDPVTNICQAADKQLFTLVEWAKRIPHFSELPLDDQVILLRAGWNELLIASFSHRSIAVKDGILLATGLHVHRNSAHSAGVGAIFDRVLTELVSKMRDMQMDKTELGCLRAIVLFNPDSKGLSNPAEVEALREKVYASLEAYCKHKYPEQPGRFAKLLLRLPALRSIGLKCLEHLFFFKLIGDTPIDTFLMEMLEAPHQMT
Outline: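 Using 9-cis retinoic acid as the reference agonist, chemicals were tested in HEK 293T cells […] for 16 hr; substrate loading lasted 2 hr at room temperature.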

[2] = qHTS assay to identify small molecule agonists of the RXR signaling pathway - cell viability counter screen (AID 1159529); note: series mostly up to about 77 µM; nearly all actives have a fitted effect of over 50% in size
Outline: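 Compounds dissolved in DMSO were pinned onto HEK 293T cells carrying a beta-lactamase reporter under RXR-alpha control and incubated 16 hr. Cytotoxicity was then quantified by CellTiter-Glo luminescence.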

[3] = qHTS assay to identify small molecule antagonists of the retinoid acid receptor (RAR) signaling pathway - cell viability counter screen (AID 1159551); note: nearly all actives have a fitted effect of over 35% in size
Outline: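 Seed C3RL4 cells; next day add compound, then retinol to 1 uM final; incubate 6 h at 37 C; add CellTiter-Glo; read luminescence after 30 min at RT.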

[4] = qHTS assay to identify small molecule antagonists of the retinoic acid receptor (RAR) signaling pathway (AID 1159552; note: nearly all actives have a fitted effect of over 50% in size)
Outline: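 Test chemicals and DMSO controls were pin-transferred onto C3RL4 cells a day after seeding; retinol (1 uM final) followed at once. Luminescent reporter output was quantified after 6 hr of co-incubation and 30 min with detection reagent.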

[5] = qHTS assay to identify small molecule agonists of the retinoic acid receptor (RAR) signaling pathway (AID 1159553); note: potency is the fitted concentration of half-maximal effect
Outline: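 Activation of retinol signaling was monitored via a RARE luciferase reporter in C3RL4 cells. After 6 hr compound treatment at 37 C, detection reagent was added for 30 min at room temperature before luminescence reading.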

[6] = qHTS assay to identify small molecule antagonists of the estrogen related receptor (ERR) signaling pathway from Tox21 library - cell viability counter screen (AID 1224834); note: nearly all actives have a fitted effect of over 30% in size
Outline: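 CellTiter-Fluor fluorescence measured; ERR cells; 17.5 h compound incubation at 37 C; 30 min reagent step.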

[7] = target: Luciferin 4-monooxygenase (Photinus pyralis) (UniProt P08659); assay: qHTS assay to identify small molecule inhibitors of firefly luciferase (AID 1224835); note: nearly all actives have a fitted effect of over 25% in size; note: potency is the fitted concentration of half-maximal effect
Luciferin 4-monooxygenase (Photinus pyralis), sequence (P08659 whole entry, looked up): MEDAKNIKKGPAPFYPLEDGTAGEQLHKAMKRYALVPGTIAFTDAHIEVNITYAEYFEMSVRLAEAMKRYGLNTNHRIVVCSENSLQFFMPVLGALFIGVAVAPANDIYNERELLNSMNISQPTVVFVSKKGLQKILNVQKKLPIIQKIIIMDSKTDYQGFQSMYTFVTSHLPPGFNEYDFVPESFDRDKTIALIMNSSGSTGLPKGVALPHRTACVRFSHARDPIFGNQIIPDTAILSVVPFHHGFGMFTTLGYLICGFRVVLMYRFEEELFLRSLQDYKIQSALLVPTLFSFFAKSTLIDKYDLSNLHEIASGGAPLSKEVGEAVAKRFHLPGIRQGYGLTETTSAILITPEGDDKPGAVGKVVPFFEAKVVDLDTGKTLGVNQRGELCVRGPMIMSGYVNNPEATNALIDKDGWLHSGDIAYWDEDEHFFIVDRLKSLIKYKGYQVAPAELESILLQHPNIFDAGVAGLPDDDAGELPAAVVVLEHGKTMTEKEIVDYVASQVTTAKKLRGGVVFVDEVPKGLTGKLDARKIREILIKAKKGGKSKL
Outline: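 Quantitative HTS format; KM concentrations of both substrates. Purified P. pyralis FLuc activity quantified from luminescence images.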

[8] = qHTS assay to identify small molecule agonists of the constitutive androstane receptor (CAR) signaling pathway - cell viability counter screen (AID 1224836); note: series mostly up to about 92 µM; nearly all actives have a fitted effect of over 45% in size
Outline: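 23 h treatment, 37 C, 5% CO2. Cell line: HepG2 stably expressing hCAR with a CYP2B6-2.2kb construct. Co-treatment: PK11195, 0.75 uM final. Read-out: CellTiter-Fluor fluorescence intensity.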

[9] = qHTS assay to identify small molecule antagonists of the constitutive androstane receptor (CAR) signaling pathway - cell viability counter screen (AID 1224837); note: series mostly up to about 92 µM; nearly all actives have a fitted effect of over 45% in size
Outline: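 Using CellTiter-Fluor, viability is scored in HepG2 cells stably carrying hCAR and a 2.2kb CYP2B6 reporter after 23 hr compound exposure across 15 concentrations, with CITCO present at 50 nM.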

[10] = target: Nuclear receptor subfamily 1 group I member 3 (Homo sapiens) (UniProt Q14994); assay: qHTS assay to identify small molecule antagonists of the constitutive androstane receptor (CAR) signaling pathway (AID 1224838);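 note: HepG2 cells stably expressing hCAR with CYP2B6 luciferase reporter stimulated by CITCO; nearly all actives have a fitted effect of over 40% in size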
Nuclear receptor subfamily 1 group I member 3 (Homo sapiens), sequence (Q14994 whole entry, looked up): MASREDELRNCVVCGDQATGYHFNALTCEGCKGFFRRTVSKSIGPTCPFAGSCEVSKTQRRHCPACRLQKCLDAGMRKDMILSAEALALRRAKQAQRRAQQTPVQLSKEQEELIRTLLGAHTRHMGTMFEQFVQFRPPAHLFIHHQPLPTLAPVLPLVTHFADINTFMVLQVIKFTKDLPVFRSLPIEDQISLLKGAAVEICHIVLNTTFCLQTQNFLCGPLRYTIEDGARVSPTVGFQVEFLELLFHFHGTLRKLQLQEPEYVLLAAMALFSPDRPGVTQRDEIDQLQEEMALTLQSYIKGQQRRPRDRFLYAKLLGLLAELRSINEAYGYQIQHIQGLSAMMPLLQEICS
Outline: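 Reporter luminescence was quantified after 24 h exposure of hCAR/CYP2B6-2.2kb double-stable HepG2 cells to compounds at 15 concentrations in the presence of 50 nM CITCO final.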

[11] = target: Nuclear receptor subfamily 1 group I member 3 (Homo sapiens) (UniProt Q14994); assay: qHTS assay to identify small molecule agonists of the constitutive androstane receptor (CAR) signaling pathway (AID 1224839); note: nearly all actives have a fitted effect of over 15% in size; note: potency is the fitted concentration of half-maximal effect
Outline: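 Compounds tested at 15 concentrations on HepG2 cells stably harbouring hCAR and CYP2B6-2.2kb reporter constructs, co-treated with PK11195 (0.75 uM final), 24 h at 37 C; luminescent reporter signal quantified.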

[12] = qHTS assay to identify small molecule antagonists of the estrogen related receptor signaling pathway with the pleiotropic PPARgamma coactivator (PGC) from Tox21 10K library - cell viability counter screen (AID 1224840; active = well fitted cell-killing curve with a large enough effect in the repeat runs, not every such curve was filed as active; note: nearly all actives have a fitted effect of over 40% in size)
Outline: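 Here the PGC/ERR cells serve as a cytotoxicity control: they are exposed to compounds for 17.5 hours at 37 C, and live-cell signal is quantified using CellTiter-Fluor fluorescence.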

[13] = qHTS assay to identify small molecule antagonists of the estrogen related receptor signaling pathway with the pleiotropic PPARgamma coactivator (PGC) from Tox21 10K library (AID 1224841; call rule not given here; note: series mostly up to about 92 µM; actives are mostly falling curves and most rising ones were filed inactive; nearly all actives have a fitted effect of over 50% in size)
Outline: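 Each well held 2,000 PGC/ERR cells, pre-incubated six hours (37 C, 5% CO2). Test substances in DMSO were added by pin tool and left for 18 h at 37 C before luciferase detection by One-Glo.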

[14] = qHTS assay to identify small molecule agonists of the estrogen related receptor signaling pathway with the pleiotropic PPARgamma coactivator (PGC) from Tox21 10K library (AID 1224842); note: nearly all actives have a fitted effect of over 15% in size
Outline: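 PGC/ERR reporter cells (NTP line) were seeded 2,000 per well, rested 6 h at 37 C/5% CO2, then pin-dosed with compounds in DMSO for 18 h at 37 C; luciferase read by One-Glo luminescence after 30 min at room temperature.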

[15] = qHTS assay to identify small molecule antagonists of the estrogen related receptor (ERR) signaling pathway - cell viability counter screen (AID 1224818);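 note: series mostly up to about 46 µM; viability measured after 17.5 h of compound exposure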
Outline: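 In the same ERR cell assay, compound-treated wells (17.5 h, 37 C) were multiplexed with a fluorogenic viability reagent, CellTiter-Fluor, read after 30 min to flag cytotoxic substances.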

[16] = qHTS assay to identify small molecule antagonists of the estrogen related receptor signaling pathway with the pleiotropic PPARgamma coactivator (PGC) cell viability counter screen (AID 1224822; note: series mostly up to about 46 µM)
Outline: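 Compounds in DMSO, with positive and negative controls, were applied to PGC/ERR cells (2,000/well) and left 17.5 h at 37 C before CellTiter-Fluor detection.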

[17] = qHTS assay to identify small molecule antagonists of the estrogen related receptor (ERR) signaling pathway (AID 1224819;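 note: luminescence from an ERR-driven luciferase reporter measured with One-Glo reagent; series mostly up to about 46 µM; nearly all actives have a fitted effect of over 50% in size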)
Outline: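 qHTS in ERR cells, 2,000/well, 1536 format. Cpd (DMSO) added after 6 h settle, 18 h 37 C. One-Glo luminescence, 30 min RT.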

[18] = qHTS assay to identify small molecule agonists of the estrogen related receptor (ERR) signaling pathway (AID 1224820)
Outline: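 ERR reporter cell line (from NTP), 2,000 cells/well, incubated 6 h before compound addition, then 18 h at 37 C. Luminescence measured 30 min after One-Glo reagent at room temperature.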

[19] = qHTS assay to identify small molecule agonists of the estrogen related receptor signaling pathway with the pleiotropic PPARgamma coactivator (PGC) (AID 1224823)
Outline: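 PGC/ERR reporter cells seeded 6 h, then exposed to compounds (23 nL in DMSO) for 18 h at 37 C. One-Glo luciferase luminescence read after 30 min at room temperature.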

[20] = tested on: estrogen-related receptor alpha (ERRalpha) with PGC-1alpha coactivator, human; assay: qHTS assay to identify small molecule antagonists of the estrogen related receptor signaling pathway with the pleiotropic PPARgamma coactivator (PGC) (AID 1224821; calls by dose curve)
Outline: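 PGC/ERR reporter cell line, plated 6 h before compound addition, then exposed 18 h at 37 °C. Luciferase activity read by luminescence 30 min after One-Glo addition; decrease indicates antagonism.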

Compound	Potency [1]	Potency [2]	outcome [3]	Potency [4]	Potency [5]	Potency [6]	Potency [7]	Potency [8]	Potency [9]	Potency [10]	Potency [11]	Potency [12]	Potency [13]	Potency [14]	outcome [15]	outcome [16]	outcome [17]	outcome [18]	outcome [19]	outcome [20]
FC(F)(F)C(F)(F)C(F)(F)C(F)(F)C(F)(F)C(F)(F)C(F)(F)C(F)(F)Br	inactive	inactive	inactive	inactive	inactive	inactive	inactive	inactive	inactive	inactive	inactive	inactive	inactive	inactive						
C=C(C)C(=O)OCCOP(=O)(O)O	inactive	inactive	inactive	inactive	inactive	inactive	inactive	inactive	inactive	inactive	inactive	inactive								
OC[C@H]1O[C@@H](O[C@H]2[C@H](O)[C@@H](O)[C@H](O)O[C@@H]2CO)[C@H](O)[C@@H](O)[C@H]1O	inactive	inactive	inactive	inactive	inactive	inactive	inactive	inactive	inactive	inactive	inactive	inactive	inactive	inactive						
CCCS(=O)c1ccc2nc(NC(=O)OC)[nH]c2c1 (configuration not stated)	inactive	inactive	inactive	inactive	inactive	inactive	inactive	inactive	inactive	inactive	inactive	inactive								
CCOc1ccc2nc(N)sc2c1	inactive	inactive	inactive	inactive	3.83 µM (active)	inactive	19.9 µM (active)	inactive	inactive	inactive	21.5 µM (active)	inactive	inactive							
CCCCNc1cc(C(=O)O)cc(S(N)(=O)=O)c1Oc1ccccc1	inactive	inactive	inactive	inactive	inactive	inactive	inactive	inactive	inactive			inactive			inactive	inactive				
O=C1N(c2ccccc2)c2ccccc2C1(Cc1ccncc1)Cc1ccncc1	inactive	inactive	inactive	inactive	inactive		inactive	inactive	inactive	inactive	inactive	inactive	inactive		inactive	inactive	inactive	inactive	inactive	
CC1=C(O)C(=O)OC1C (configuration not stated)	inactive	inactive	inactive	inactive	inactive	inactive	inactive	inactive	inactive	inactive	inactive	inactive								
Cc1ccsc1C(=CCCN1CCC[C@@H](C(=O)O)C1)c1sccc1C	inactive	inactive	inactive	inactive	inactive	inactive	inactive	inactive	inactive	inactive	inactive	inactive								
Cn1cnc2c(F)c(Nc3ccc(Br)cc3Cl)c(C(=O)NOCCO)cc21	inactive	inactive	inactive	inactive	inactive	inactive	inactive	inactive	inactive	inactive	inactive	inactive	inactive							
Cc1ccc([N+](=O)[O-])cc1Cl	inactive	inactive	inactive	inactive	inactive	inactive	inactive	inactive	inactive	inactive	inactive	inactive	inactive							
c1ccc(CN(CC2=NCCN2)c2ccccc2)cc1	inactive	inactive	inactive	inactive	inactive	inactive	inactive	inactive	inactive	inactive	inactive	inactive	inactive	inactive						
Oc1ccccc1C=NCc1ccccc1	inactive	inactive	inactive	inactive	inactive	inactive	34.7 µM (active)	inactive	inactive	inactive	inactive	inactive								
C=CCc1cc(OC)c(O)c(C(=O)NCCO)c1	inactive	inactive	inactive	inactive	inactive	inactive	inactive	inactive	inactive	inactive	inactive	inactive								
NC/C=C/C(=O)O	inactive	inactive	inactive	inactive	inactive	inactive	inactive	inactive	inactive	inactive	inactive	inactive	inactive	inactive	inactive	inactive	inactive	inactive	inactive	inactive
CC(=O)OC(C)OC(C)=O	2.01 µM (active)	inactive	inactive	inactive	inactive	inactive	inactive	inactive	inactive	inactive	inactive	inactive								
CCOc1ccc(NC(N)=O)cc1	inactive	inactive	inactive	inactive	inactive	inactive	inactive	inactive	inactive	inactive	inactive	inactive	inactive							
O=C1CCC(C2CCCCC2)CC1	inactive	inactive	inactive	inactive	inactive	inactive	inactive	inactive	inactive	inactive	inactive	inactive	inactive							
CCN[C@H]1CN(CCCOC)S(=O)(=O)c2sc(S(N)(=O)=O)cc21	inactive	inactive	inactive	inactive	inactive	inactive	inactive	inactive	inactive	inactive	inactive	inactive								
